By AC50 is commonly meant the concentration giving half of the maximal activity seen.

Assay [1] in a line: APR_HepG2_NuclearSize_24hr: Apredica 24-hour HepG2 Assay for Nuclear Size (AID 2282907). To be noted: high-content imaging, actives raise or lower the signal. In outline: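 Compounds in DMSO (final 0.5%) were added to human HepG2 hepatoma cells at ten concentrations up to 200 uM for 24 hr. Fixed nuclei were stained with Hoechst 33342, and nuclear diameter was quantified from automated images.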

Assay [2] can be described thus: APR_HepG2_CellLoss_24hr: Apredica 24-hour HepG2 Assay for Cell Loss (AID 2282908).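 On AC50: fit in both directions so a hit may be cell loss or gain.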 The settings on record: high-content imaging. In outline:
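Cell number is quantified by fluorescence imaging of Hoechst 33342-stained nuclei following dosing at 0.39–200 uM in 0.5% DMSO. Curves are fitted in both directions from the DMSO baseline.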

Assay [3] can be described thus: APR_HepG2_MicrotubuleCSK_24hr: Apredica 24-hour HepG2 Assay for Microtubule CSK Stabilty (AID 2282909). The settings on record: HepG2 microtubule cytoskeleton imaging, actives raise or lower the signal. In outline: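 Steps: dose HepG2 for 24 h (0.39–200 uM, 0.5% DMSO); fix 30 min in 3.7% formaldehyde at room temperature; permeabilize; stain alpha-tubulin 60 min; image microtubule cytoskeleton at 20x. Signal change fitted in both directions relative to DMSO.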

Assay [4] can be described thus: APR_HepG2_MitoticArrest_24hr: Apredica 24-hour HepG2 Assay for Mitotic Arrest (AID 2282910). To be noted: high-content imaging, actives raise or lower the signal. In outline: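 HepG2 cells, 24 h exposure at 0.39-200 uM (10 concentrations, duplicate, 0.5% DMSO). Fixed, stained for phospho-histone H3 with Hoechst; imaged by high-content microscopy, bidirectional fit versus DMSO.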

Assay [5] is described as follows: APR_HepG2_MitoMembPot_24hr: Apredica 24-hour HepG2 Assay for Mitochondrial Membrane Potential (AID 2282911). To be noted: imaging, actives raise or lower the signal. The method, boiled down: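 Mitochondrial dye uptake (MitoTracker Red CMXRos, 250 nM, 30 min pre-fixation) in HepG2 after 24 hr compound exposure, 0.39–200 uM; ArrayScan images at 20x, activity fitted in both directions relative to DMSO.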

A short description of assay [6]: APR_HepG2_MitoMass_24hr: Apredica 24-hour HepG2 Assay for Mitochondrial Mass (AID 2282912). To be noted: high-content imaging, actives raise or lower the signal. The method, boiled down:
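The liver line HepG2 was dosed in duplicate across a 0.39–200 uM series, with final DMSO held at 0.5% v/v, and harvested at 24 hr. High-content imaging measured mitochondrial dye staining.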

The nature of assay [7]: APR_HepG2_p53Act_24hr: Apredica 24-hour HepG2 Assay for p53 Activation (AID 2282913).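 Further: p53 protein immunofluorescence averaged per cell in HepG2 with Hoechst nuclei.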 To be noted: high-content imaging, actives raise or lower the signal. The method, boiled down:
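Following 24 hr dosing of HepG2 at 0.39–200 uM, the cells undergo formaldehyde fixation, Triton permeabilization and multiplexed antibody labeling that includes p53 (Cy5). Signal from the imaging is referenced to DMSO solvent controls.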

The nature of assay [8]: APR_HepG2_CellCycleArrest_72hr: Apredica 72-hour HepG2 Assay for Cell Cycle Arrest (AID 2282914). The settings on record: high-content imaging, actives raise or lower the signal. The method, boiled down: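 Using multiplexed high-content imaging, HepG2 nuclei stained with Hoechst 33342 (2 ug/mL) were analysed for DNA content after fixation and permeabilization. Treatment lasted 72 hr across 0.39–200 uM in duplicate with final DMSO 0.5% v/v; DMSO served as negative control.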

The nature of assay [9]: APR_HepG2_CellLoss_72hr: Apredica 72-hour HepG2 Assay for Cell Loss (AID 2282915). The settings on record: high-content imaging. In outline:
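HepG2 cells exposed 72 h to compound at 0.39–200 uM (10 concentrations, duplicate) in 0.5% DMSO. Fixed with 3.7% formaldehyde and Hoechst 33342-stained. Imaged at 20x; nuclear count gives cell number, fitted bidirectionally versus DMSO.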

Assay [10] is described as follows: APR_HepG2_P-H2AX_72hr: Apredica 72-hour HepG2 Assay for H2AX Phosphorylation (AID 2282916).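 Further: phospho-histone H2A.x immunostain intensity per cell marking DNA damage.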 To be noted: imaging, actives raise or lower the signal. In outline: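 Following 72 hr treatment with 0.39–200 uM compound, HepG2 cells were formaldehyde-fixed, permeabilized and stained for phospho-H2A.x; signal was measured by high-content imaging and fitted bidirectionally against DMSO controls.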

Assay [11] can be described thus: APR_HepG2_MitoMembPot_72hr: Apredica 72-hour HepG2 Assay for Mitochondrial Membrane Potential (AID 2282917). To be noted: imaging, actives raise or lower the signal. In outline:
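HepG2 cells dosed 72 hr with compound at 0.39–200 uM in duplicate, 0.5% v/v DMSO final. Mitochondria stained with 250 nM MitoTracker Red CMXRos for 30 min before formaldehyde fixation, imaged by high-content fluorescence; bidirectional fit versus DMSO.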

Assay [12] can be described thus: APR_HepG2_MitoticArrest_72hr: Apredica 72-hour HepG2 Assay for Mitotic Arrest (AID 2282918). To be noted: high-content imaging, actives raise or lower the signal. In outline:
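Using high-content imaging of fixed HepG2 cells, phospho-histone H3 signal was measured following a 72 hr incubation with ten-point compound dilutions up to 200 uM. DMSO served as the negative control and baseline for bidirectional curve fitting.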

Assay [13] is described as follows: APR_HepG2_MicrotubuleCSK_72hr: Apredica 72-hour HepG2 Assay for Microtubule CSK Stabilty (AID 2282919). The settings on record: HepG2 microtubule cytoskeleton, high-content imaging, actives raise or lower the signal. In outline:
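HepG2 cells were exposed 72 hr to compound at 0.39–200 uM in duplicate (0.5% DMSO final), then fixed and permeabilized. Alpha-tubulin immunofluorescence was imaged by high-content microscopy, with bidirectional fitting against DMSO and taxol as positive control.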

Assay [14] is described as follows: APR_HepG2_P-H2AX_24hr: Apredica 24-hour HepG2 Assay for H2AX Phosphorylation (AID 2282920). To be noted: high-content imaging, actives raise or lower the signal. The method, boiled down: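 Human HepG2 liver cells, treated 24 hr with test chemicals (0.39–200 uM, final DMSO 0.5% v/v), are fixed and co-stained for phospho-H2A.x and c-Jun with Hoechst. Imaged intensity is fitted in both directions against DMSO controls.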

Assay [15] can be described thus: APR_HepG2_StressKinase_72hr: Apredica 72-hour HepG2 Assay for Stress Kinase (AID 2282921). The settings on record: HepG2 stress kinase (phospho-c-Jun) imaging, actives raise or lower the signal. The method, boiled down:
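Fluorescence intensity of Cy3-tagged anti-phospho-c-Jun antibody, quantified per cell from Hoechst-defined nuclei across six images per well, served as the read-out following 72 h exposure (0.39–200 uM, 0.5% v/v DMSO).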

Assay [16] can be described thus: APR_HepG2_StressKinase_24hr: Apredica 24-hour HepG2 Assay for Stress Kinase (AID 2282922). The settings on record: HepG2 stress kinase (phospho-c-Jun) imaging, actives raise or lower the signal. The method, boiled down:
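HepG2 cells exposed 24 h to 0.39–200 uM compound in duplicate (0.5% v/v DMSO final). Cells fixed in 3.7% formaldehyde, permeabilized and immunostained for phospho-c-Jun; read by high-content fluorescence imaging, fitted bidirectionally against DMSO.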

A short description of assay [17]: APR_HepG2_p53Act_72hr: Apredica 72-hour HepG2 Assay for p53 Activation (AID 2282923).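 Further: average cellular p53 protein immunofluorescence intensity in HepG2 cells.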 The settings on record: high-content imaging, actives raise or lower the signal. In outline: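 HepG2 monolayers receive test compounds in duplicate at ten concentrations (0.39 through 200 uM) for 72 hr. They are then formaldehyde-fixed, antibody-labelled for p53, Hoechst-stained and imaged, with activity fitted bidirectionally versus DMSO.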

The nature of assay [18]: APR_HepG2_MitoMass_72hr: Apredica 72-hour HepG2 Assay for Mitochondrial Mass (AID 2282924).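 Further: MitoTracker Red CMXRos stain intensity per cell imaged as mitochondrial mass.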 The settings on record: high-content imaging, actives raise or lower the signal. In outline: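 HepG2 cells dosed 72 hr at 0.39–200 uM (0.5% DMSO), in duplicate. MitoTracker Red CMXRos 250 nM loaded 30 min before formaldehyde fixation; high-content fluorescence imaging, bidirectional fit versus DMSO.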

Assay [19] in a line: APR_HepG2_NuclearSize_72hr: Apredica 72-hour HepG2 Assay for Nuclear Size (AID 2282925). The settings on record: high-content imaging, actives raise or lower the signal. The method, boiled down:
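HepG2 cells dosed 72 h at 0.39–200 uM (10 concentrations, duplicate) in 0.5% v/v DMSO final. Fixed, Hoechst 33342-stained nuclei imaged; nuclear diameter measured by automated image analysis. Bidirectional fit versus DMSO.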

Active and inactive are the calls of the source. How the source made its calls: active means hit-call score of the fitted dose curve at least 0.9, where 1 is the maximum; inactive means score below 0.9.

`O=C1CCCO1`: the call in assay [1], in assay [2], in [3], in assay [4], in [5] and in assay [6] was inactive. In addition, the compound was classed as inactive in [7], in assay [8], in assay [9], in assay [10], in assay [11] and in [12]. Further, the compound was classed as inactive in [13], in assay [14], in [15], in [16], in assay [17] and in [18]. In addition, the compound was classed as inactive in assay [19].
Regarding `Cc1cccc(N)c1N`, the call in assay [1], in [2], in [3], in assay [4], in assay [6] and in [7] was inactive. Also, the outcome in assay [11], in assay [13], in assay [15], in assay [16], in assay [17] and in assay [18] was inactive. In addition, the outcome in assay [19] was inactive. The AC50 in [5] is 99.9 µM (active); in assay [8] it was 7.98 µM (active); in assay [9], 14.1 µM (active); in assay [10], 56.3 µM (active); in assay [12], 19.8 µM (active); in [14], 44.5 µM (active).
Turning to `Clc1ccc(Cl)c(Cl)c1`, the call in assay [1], in [2], in assay [3], in [4], in assay [5] and in assay [6] was inactive. The call in [7], in assay [8], in [9], in assay [10], in assay [11] and in assay [12] was inactive. Also, the outcome in assay [13], in assay [14], in assay [15], in assay [16], in assay [17] and in assay [18] was inactive. For the same compound, the result in [19] was inactive.
For `c1ccc2c(c1)oc1ccccc12`, the compound was called inactive in assay [1], in assay [2], in [3], in assay [4], in assay [5] and in assay [6]. Moreover, the outcome in assay [7], in assay [8], in assay [9], in [10], in assay [11] and in [13] was inactive. Besides, the compound was classed as inactive in assay [14], in [15], in assay [16], in assay [17], in assay [18] and in assay [19]. For the same compound, the AC50 in assay [12] is 0.0888 µM (active).
As for `CCOC(=O)[C@]1(c2ccccc2)Oc2ccccc2[C@@H]1N`, the compound was called inactive in [1], in assay [5], in assay [8], in assay [11], in [13] and in assay [16]. For the same compound, the outcome in assay [18] and in assay [19] was inactive. For the same compound, the AC50 in assay [2] is 86.7 µM (active); in assay [3], 112 µM (active); in assay [4], 111 µM (active); in [6] it was 107 µM (active); in assay [9], 116 µM (active); in assay [10] it was 112 µM (active). The AC50 in [12] was 90.8 µM (active); in [14], 120 µM (active); in [15], 109 µM (active).
As to `CS(=O)(=O)NC(=O)c1cc(Oc2ccc(C(F)(F)F)cc2Cl)ccc1[N+](=O)[O-]`, the compound was classed as inactive in assay [1], in assay [2], in assay [3], in [4], in assay [5] and in assay [6]. Also, the result in assay [7], in [8], in [9], in assay [10], in assay [11] and in assay [12] was inactive. Besides, the result in assay [13], in assay [14], in assay [15], in assay [16], in [17] and in assay [18] was inactive. Further, the call in assay [19] was inactive.
As for `N#CC(Br)(Br)C(N)=O`, the result in assay [1], in assay [2], in assay [3], in assay [4], in [5] and in assay [6] was inactive. Further, the compound was called inactive in [7], in [8], in assay [9], in assay [10], in assay [11] and in assay [12]. The result in assay [13], in [14], in assay [15], in assay [16], in assay [17] and in assay [18] was inactive. For the same compound, in [19], the call was inactive.
As for `CCCCC(CC)COC(=O)c1ccc(C(=O)OCC(CC)CCCC)c(C(=O)OCC(CC)CCCC)c1` (stereo not given), the result in assay [1], in [2], in [3], in assay [4], in assay [5] and in assay [6] was inactive. In addition, the result in assay [7], in assay [8], in assay [9], in assay [10], in assay [11] and in [12] was inactive. For the same compound, the compound was classed as inactive in [13], in [14], in assay [15], in assay [16], in [17] and in [18]. Further, the outcome in assay [19] was inactive.

(Values after PubChem BioAssay (EPA / NIEHS).)
